Measured values reported in the supplement of paper PMC11732987, “Enantioselective OTUD7B fragment discovery through chemoproteomics screening and high-throughput optimisation” (Communications Chemistry, 2025).

Tests used:
Experiment in all cases: log2 ratio of Biotin-Ahx-Ub-VS probe labelling (fragment/DMSO); higher = less target engagement (more negative = stronger competition), active = hit call of the paper (q ≤ 0.05, log2 ratio ≤ -1)
Conditions in all cases: compound concentration: 200 uM; treatment time: 3 h
USP9X = USP9X (UniProt Q93008)
Sequence of USP9X (Q93008 whole entry, the tested form may be a part): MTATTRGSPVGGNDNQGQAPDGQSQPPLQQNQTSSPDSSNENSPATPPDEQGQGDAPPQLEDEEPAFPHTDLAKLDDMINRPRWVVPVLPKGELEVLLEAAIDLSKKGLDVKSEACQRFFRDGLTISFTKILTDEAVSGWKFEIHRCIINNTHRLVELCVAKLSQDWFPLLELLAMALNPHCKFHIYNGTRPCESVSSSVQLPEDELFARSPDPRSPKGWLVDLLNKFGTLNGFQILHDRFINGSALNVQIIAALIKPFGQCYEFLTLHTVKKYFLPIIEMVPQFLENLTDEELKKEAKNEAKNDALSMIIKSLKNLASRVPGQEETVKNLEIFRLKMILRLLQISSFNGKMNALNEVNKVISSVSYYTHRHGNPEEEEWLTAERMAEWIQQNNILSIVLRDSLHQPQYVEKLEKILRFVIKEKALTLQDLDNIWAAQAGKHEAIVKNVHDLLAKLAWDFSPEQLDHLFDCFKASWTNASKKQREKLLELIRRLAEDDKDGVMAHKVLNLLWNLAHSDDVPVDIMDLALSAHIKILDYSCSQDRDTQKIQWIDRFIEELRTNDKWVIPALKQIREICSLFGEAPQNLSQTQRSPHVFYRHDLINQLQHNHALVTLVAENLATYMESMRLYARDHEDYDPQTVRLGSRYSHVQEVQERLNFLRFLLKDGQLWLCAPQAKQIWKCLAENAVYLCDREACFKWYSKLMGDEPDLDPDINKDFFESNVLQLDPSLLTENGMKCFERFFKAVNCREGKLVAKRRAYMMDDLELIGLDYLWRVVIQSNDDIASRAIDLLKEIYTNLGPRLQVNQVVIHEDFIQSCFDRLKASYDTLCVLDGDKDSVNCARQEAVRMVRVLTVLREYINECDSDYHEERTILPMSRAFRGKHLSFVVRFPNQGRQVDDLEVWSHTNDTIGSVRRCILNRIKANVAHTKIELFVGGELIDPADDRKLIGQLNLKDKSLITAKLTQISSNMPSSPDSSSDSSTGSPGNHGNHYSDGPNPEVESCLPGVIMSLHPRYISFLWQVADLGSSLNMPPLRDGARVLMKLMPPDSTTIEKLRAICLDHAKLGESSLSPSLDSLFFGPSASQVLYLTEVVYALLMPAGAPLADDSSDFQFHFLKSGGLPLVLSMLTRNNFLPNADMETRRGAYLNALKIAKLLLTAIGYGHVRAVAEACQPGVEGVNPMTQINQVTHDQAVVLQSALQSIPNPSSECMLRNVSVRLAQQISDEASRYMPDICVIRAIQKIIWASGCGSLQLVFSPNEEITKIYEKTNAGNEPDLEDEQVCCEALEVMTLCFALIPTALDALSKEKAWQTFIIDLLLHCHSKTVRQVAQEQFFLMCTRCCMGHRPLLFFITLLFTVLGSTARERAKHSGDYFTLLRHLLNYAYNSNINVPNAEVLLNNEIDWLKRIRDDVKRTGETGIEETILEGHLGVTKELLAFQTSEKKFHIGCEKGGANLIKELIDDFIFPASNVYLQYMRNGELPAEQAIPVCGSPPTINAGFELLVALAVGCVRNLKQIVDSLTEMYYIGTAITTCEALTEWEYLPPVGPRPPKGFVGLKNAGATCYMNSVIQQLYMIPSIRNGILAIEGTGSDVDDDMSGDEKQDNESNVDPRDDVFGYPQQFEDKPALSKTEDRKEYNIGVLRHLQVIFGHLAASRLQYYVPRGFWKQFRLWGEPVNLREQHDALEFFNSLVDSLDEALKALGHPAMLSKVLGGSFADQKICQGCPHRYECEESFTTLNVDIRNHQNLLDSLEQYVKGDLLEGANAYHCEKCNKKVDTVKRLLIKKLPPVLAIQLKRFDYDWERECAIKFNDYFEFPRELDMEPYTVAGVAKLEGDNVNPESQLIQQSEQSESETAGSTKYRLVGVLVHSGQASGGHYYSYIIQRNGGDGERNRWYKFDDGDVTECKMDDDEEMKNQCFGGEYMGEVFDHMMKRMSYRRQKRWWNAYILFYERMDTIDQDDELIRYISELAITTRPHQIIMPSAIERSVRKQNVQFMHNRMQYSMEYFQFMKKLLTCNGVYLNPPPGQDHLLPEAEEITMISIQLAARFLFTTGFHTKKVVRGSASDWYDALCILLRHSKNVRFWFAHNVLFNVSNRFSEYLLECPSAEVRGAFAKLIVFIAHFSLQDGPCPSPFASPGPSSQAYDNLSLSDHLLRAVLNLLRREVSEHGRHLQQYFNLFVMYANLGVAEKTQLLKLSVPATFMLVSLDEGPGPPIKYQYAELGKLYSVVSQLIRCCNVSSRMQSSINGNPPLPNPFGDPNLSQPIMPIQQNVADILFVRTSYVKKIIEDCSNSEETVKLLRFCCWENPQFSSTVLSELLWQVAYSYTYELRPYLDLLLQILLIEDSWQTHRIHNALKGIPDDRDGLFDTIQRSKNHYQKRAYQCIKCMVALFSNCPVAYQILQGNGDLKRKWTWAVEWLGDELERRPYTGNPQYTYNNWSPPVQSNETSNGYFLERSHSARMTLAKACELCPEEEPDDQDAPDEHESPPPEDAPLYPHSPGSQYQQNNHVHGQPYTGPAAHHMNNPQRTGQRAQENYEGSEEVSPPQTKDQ
Outline: (§1)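 Fragment (200 µM) or vehicle was incubated for 3 h with triplicate HEK293T lysate samples of 495 µg, which were then treated with Biotin-Ahx-Ub-VS at 0.5 µM final for 1 h. Labelled DUBs were enriched on NeutrAvidin, digested with LysC and trypsin, and analysed by diaPASEF LC-MS/MS. Values are average log2 fragment/vehicle ratios from an unpaired t-test on global-median-normalised Spectronaut label-free quantities, using proteins with ≥2 unique peptides.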

UniProt O00487 = target: UniProt O00487
Sequence of UniProt O00487 (O00487 whole entry): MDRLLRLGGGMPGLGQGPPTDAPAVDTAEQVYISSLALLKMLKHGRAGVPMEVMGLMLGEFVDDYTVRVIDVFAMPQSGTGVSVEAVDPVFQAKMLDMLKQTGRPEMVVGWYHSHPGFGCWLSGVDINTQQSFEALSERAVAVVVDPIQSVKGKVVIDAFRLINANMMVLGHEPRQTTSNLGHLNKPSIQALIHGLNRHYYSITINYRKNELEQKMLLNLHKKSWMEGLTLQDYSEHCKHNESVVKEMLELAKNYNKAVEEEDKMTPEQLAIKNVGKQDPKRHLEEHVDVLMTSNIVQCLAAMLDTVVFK
Outline: as §1

UniProt O00507 = target: UniProt O00507
Outline: as §1

UniProt P51784 = target: UniProt P51784
Sequence of UniProt P51784 (P51784 whole entry): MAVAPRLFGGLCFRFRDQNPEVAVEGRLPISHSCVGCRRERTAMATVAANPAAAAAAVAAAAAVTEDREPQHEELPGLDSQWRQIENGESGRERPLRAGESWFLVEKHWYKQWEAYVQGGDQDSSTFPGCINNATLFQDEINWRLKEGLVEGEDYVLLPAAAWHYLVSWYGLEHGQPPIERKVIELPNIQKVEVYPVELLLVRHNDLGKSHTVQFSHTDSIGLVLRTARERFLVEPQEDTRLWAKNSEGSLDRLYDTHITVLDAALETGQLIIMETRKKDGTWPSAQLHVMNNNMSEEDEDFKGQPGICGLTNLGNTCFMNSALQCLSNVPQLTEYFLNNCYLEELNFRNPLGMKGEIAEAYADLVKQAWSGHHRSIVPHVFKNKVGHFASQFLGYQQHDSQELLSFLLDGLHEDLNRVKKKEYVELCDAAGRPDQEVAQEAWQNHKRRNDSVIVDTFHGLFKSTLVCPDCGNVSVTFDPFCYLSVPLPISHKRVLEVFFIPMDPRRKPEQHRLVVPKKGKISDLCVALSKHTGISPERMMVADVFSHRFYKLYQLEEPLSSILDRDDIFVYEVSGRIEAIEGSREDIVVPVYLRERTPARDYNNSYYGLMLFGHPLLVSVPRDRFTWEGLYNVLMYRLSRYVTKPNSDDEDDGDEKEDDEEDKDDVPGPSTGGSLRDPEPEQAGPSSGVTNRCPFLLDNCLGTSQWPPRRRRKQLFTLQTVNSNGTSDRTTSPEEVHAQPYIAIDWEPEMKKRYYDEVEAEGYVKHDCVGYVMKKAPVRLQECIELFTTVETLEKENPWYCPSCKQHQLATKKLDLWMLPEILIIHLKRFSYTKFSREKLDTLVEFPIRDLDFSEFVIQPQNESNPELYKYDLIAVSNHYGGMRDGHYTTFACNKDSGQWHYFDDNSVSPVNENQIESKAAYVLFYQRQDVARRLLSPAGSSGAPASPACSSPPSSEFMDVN
Outline: as §1

UniProt Q5T2D3 = target: T1, UniProt Q5T2D3
T1 sequence (whole entry): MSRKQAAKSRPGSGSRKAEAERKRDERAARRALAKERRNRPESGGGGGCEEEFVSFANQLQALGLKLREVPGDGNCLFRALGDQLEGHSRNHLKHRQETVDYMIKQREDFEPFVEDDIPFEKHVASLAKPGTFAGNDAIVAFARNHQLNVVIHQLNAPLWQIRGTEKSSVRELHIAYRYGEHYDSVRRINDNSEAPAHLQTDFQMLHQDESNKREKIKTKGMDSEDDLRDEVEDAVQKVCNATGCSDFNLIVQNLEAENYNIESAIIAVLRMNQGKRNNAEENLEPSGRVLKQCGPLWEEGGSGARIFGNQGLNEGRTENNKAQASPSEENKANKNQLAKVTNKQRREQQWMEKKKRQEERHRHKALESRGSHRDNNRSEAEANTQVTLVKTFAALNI
Outline: as §1

UniProt Q8TE49 = target: T2, UniProt Q8TE49
T2 sequence (whole entry): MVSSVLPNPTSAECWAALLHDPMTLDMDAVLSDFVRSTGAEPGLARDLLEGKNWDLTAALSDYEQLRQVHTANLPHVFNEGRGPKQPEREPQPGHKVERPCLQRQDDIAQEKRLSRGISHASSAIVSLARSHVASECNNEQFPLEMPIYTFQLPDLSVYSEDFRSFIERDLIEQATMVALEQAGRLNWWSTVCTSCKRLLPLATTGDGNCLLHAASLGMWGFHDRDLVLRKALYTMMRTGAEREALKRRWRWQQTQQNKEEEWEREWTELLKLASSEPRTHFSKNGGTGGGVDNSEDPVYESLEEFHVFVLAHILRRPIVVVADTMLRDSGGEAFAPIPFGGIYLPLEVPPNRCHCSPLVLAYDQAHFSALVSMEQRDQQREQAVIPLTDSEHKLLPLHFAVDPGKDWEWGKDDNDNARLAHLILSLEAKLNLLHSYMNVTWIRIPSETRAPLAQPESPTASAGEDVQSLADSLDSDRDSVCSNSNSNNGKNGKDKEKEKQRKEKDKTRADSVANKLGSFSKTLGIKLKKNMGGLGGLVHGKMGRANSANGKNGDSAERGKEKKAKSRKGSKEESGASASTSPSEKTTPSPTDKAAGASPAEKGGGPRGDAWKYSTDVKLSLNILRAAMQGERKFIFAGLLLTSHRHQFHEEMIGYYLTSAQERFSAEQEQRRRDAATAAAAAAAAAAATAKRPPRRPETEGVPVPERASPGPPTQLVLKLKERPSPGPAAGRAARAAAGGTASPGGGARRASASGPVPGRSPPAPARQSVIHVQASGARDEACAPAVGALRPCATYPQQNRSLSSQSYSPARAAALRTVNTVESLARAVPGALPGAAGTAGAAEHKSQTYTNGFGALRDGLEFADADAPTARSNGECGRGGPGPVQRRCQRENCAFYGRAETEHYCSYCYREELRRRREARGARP
Outline: as §1

UniProt Q9P2H5 = target: T3, UniProt Q9P2H5
T3 sequence (whole entry): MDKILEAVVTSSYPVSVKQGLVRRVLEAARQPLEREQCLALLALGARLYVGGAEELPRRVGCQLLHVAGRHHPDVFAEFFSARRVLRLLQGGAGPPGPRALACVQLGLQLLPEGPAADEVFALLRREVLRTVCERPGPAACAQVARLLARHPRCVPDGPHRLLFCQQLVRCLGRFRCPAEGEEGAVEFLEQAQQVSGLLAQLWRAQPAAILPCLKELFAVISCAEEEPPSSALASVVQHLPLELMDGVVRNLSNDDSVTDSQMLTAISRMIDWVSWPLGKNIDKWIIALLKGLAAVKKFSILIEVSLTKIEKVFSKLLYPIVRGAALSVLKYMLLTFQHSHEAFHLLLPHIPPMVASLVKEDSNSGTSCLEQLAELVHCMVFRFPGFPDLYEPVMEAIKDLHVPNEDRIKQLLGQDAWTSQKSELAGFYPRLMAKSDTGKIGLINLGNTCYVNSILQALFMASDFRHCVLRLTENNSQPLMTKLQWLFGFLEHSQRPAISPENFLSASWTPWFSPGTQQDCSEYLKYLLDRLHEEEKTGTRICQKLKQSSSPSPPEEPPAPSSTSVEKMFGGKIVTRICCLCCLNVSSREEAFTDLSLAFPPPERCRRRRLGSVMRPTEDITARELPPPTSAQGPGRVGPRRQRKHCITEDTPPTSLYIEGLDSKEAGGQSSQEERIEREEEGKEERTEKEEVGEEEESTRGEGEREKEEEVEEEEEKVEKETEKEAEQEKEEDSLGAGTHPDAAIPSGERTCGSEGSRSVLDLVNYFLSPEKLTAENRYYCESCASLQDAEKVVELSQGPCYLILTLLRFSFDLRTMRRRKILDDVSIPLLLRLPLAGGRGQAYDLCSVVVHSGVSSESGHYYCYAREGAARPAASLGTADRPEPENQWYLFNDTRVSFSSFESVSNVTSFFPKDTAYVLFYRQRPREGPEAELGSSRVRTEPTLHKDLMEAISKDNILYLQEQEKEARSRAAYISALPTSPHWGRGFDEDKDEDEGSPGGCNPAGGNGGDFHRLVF
Outline: as §1

UniProt Q9UGI0 = target: T4, UniProt Q9UGI0
T4 sequence (whole entry): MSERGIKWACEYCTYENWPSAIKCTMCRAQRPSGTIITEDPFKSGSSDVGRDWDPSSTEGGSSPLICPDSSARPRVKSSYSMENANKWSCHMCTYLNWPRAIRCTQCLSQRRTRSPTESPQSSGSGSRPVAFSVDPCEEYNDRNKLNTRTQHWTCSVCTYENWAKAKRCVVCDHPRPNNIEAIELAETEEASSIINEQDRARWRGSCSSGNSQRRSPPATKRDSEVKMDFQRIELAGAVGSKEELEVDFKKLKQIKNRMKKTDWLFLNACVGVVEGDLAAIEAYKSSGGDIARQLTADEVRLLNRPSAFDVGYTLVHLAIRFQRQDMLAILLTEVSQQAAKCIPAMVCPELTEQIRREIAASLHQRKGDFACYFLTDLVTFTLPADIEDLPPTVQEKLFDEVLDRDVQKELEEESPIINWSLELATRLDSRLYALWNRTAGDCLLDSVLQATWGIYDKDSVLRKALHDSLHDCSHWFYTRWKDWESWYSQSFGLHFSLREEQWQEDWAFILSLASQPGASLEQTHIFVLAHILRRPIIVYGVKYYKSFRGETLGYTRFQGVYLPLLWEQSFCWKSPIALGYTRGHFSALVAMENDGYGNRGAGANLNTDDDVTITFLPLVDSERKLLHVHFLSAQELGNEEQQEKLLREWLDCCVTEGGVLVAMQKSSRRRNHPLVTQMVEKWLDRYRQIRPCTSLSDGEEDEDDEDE
Outline: as §1

YOD1 = target: T5, YOD1 (UniProt Q5VVQ6)
T5 sequence (whole entry): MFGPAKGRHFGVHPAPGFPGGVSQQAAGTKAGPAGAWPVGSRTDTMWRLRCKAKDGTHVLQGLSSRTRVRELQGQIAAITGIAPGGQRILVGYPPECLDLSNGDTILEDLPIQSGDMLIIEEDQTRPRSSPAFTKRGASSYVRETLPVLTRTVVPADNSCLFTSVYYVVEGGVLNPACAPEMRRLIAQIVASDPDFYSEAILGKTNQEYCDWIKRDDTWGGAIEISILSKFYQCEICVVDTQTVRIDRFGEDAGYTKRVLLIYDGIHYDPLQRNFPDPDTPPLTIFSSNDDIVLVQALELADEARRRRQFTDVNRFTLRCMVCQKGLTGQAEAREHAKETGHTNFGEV
Outline: as §1

Measured: log2 ratio of Biotin-Ahx-Ub-VS probe labelling

Cc1nc(CNC(=O)CCl)c2ccccn12.Cl
inactive: USP9X -0.222 | UniProt O00487 0.0442 | UniProt O00507 0.444 | UniProt P51784 -0.0444 | UniProt Q5T2D3 -0.454 | UniProt Q8TE49 -0.499 | UniProt Q9P2H5 -0.818 | UniProt Q9UGI0 -0.311 | YOD1 0.114
